Compound activity as filed in PubChem BioAssay.
In the library only some 5.3% were active in any assay of this set; here they are far more common.
M18AAP inhibitor – blocks P. falciparum M18 aspartyl aminopeptidase; recombinant PfM18AAP, H-Glu-NHMec fluorogenic cleavage; inhibition, % at 7.35 µM; 290,000 tested, 1.2% active; AID 1822;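 active = inhibition above the campaign mean inhibition over all tested compounds plus 3 SD, cut at about 28% in these data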;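 note: 0% = plate median of test compound wells and 100% = 2 mM ZnCl2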
ALR H2O2 inh – inhibitors of human sulfhydryl oxidase ALR; purified ALR, DTT oxidation, H2O2 HRP-luminol luminescence; 290,000 tested, 3.8% active; P55789; AID 485317; inhibition, % (concentration not given with the values);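 active = mean replicate inhibition above about 79%, with every replicate also reaching it, limit read from the data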
Target sequence (P55789 whole entry, looked up): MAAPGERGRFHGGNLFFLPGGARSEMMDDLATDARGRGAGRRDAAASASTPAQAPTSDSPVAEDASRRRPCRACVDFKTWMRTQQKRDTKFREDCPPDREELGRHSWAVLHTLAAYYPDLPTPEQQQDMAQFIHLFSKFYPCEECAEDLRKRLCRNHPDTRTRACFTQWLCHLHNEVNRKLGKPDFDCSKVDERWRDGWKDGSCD
HIF act – HIF pathway transcriptional activation; U2OS HRE-luciferase reporter, luminescence; normalized: DMSO 0%, desferrioxamine 100%; activation, % at 7.5 µM (by protocol); 300,000 tested, 0.32% active; AID 1910;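 active = mean activation of at least 10% of the iron chelator positive control signal, with at least half of replicates also reaching 10%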
Mot1-301 SUMO – inhibitors of SUMOylation pathway: yeast Mot1-301 growth rescue; growth rescue, % at 18.8 µM; AID 2716; 320,000 tested, 1% active; S. cerevisiae Mot1-301 growth rescue, ATP luminescence, 38.5C; percent above DMSO median, 100 means doubled;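 active = every valid replicate shows activation above 250% relative to neutral control wells; inactive = the rest, any valid replicate at or below 250%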;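 note: OY570 slx delta 5 strain wells were the positive control but not used for scaling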
The depositor's hits bear a star; . = no result given.

SMILES	M18AAP inhibitor	ALR H2O2 inh	HIF act	Mot1-301 SUMO
O=C(c1ccc([N+](=O)[O-])cc1)N1CCN=C1SCc1ccccc1	-14	.	0	-1
COc1cccc(CNC(=O)CCCn2nc(C)n3c(cc4sccc43)c2=O)c1	-3	1	0	-12
COc1ccc(C(C(=O)NC(C)(C)C)N(C(=O)CNC(=O)c2cccs2)c2ccc(C)cc2)cc1OC (configuration not stated)	-6	-8	0	1
Cc1sc(N)c(C(=O)c2ccccc2)c1C	32*	31	0	-3
Cc1oc(-c2ccccc2Cl)nc1CS(=O)(=O)CC(=O)N1CCOCC1	-1	98*	2	-9
CCc1c(O)nc(SCC(=O)Nc2ccc3c(c2)CCC3)[nH]c1=O	0	100*	0	4
CCN(CC)c1ccc(NC(=O)C2CCCN(S(=O)(=O)c3cccnc3)C2)c(C)c1 (configuration not stated)	28*	99*	0	8
O=C(N/N=C\c1ccc(Cl)s1)c1ccc(Cn2cccn2)o1	7	-2	2	-2
FC(F)(F)c1ccc(-c2n[nH]c(=S)o2)nc1	3	13	0	-9
CCCc1cc(C(=O)N2CCCC(Nc3ccc(C)c(C)c3)C2)n(C)n1 (configuration not stated)	4	98*	0	-5
Oc1ccc(Cl)cc1C1=NCCNC(C(F)(F)C(F)F)=C1	5	99*	0	8
CN1CCN(c2oc(COc3ccc(-c4ccccc4)cc3)nc2C#N)CC1	12	-5	0	563*
COc1ccc(Cl)cc1C(=O)CSc1nc(N)cc(N)n1	6	94*	0	15
O=C(CNC(=O)c1ccc2c(c1)S(=O)(=O)N=C1CCCCCN12)Nc1ccc(F)c(F)c1	.	2	0	-9
C=CCNC(=O)c1onc(CSc2ccccc2)c1C(=O)O	0	9	0	-2
CC1CCc2nc(NC(=O)CSc3nc4ccccc4o3)sc2C1 (configuration not stated)	12	99*	0	10
Cc1ccc2[nH]c(C)c(CCNC(=O)c3c(N)no[n+]3[O-])c2c1	3	99*	0	-11
O=C(Cc1ccc([N+](=O)[O-])cc1)Nc1ccc(O)cc1C(=O)O	-8	68	0	43
CCn1cc(CN(C)C(=O)/C=C/c2ccc([N+](=O)[O-])cc2)c(C)n1	0	-2	0	-23
CC(=O)Nc1sc(N/N=C\c2ccc(O)cc2)nc1-c1cccs1	17	91*	1	33
N#CC1=C(N)NC(SCC(=O)Nc2ccccc2)=C(C#N)C12CCCC2	5	95*	-1	-11
COc1cc([N+](=O)[O-])ccc1NC(=O)C[n+]1ccccc1C	0	-12	0	.
COc1ccc(/C=C/C(=O)c2ccc(OC)cc2OC)cc1	3	94*	1	5
N#C/C(=C\c1cccc([N+](=O)[O-])c1)C(=O)NCc1ccc(Cl)cc1	3	.	.	.
O=C(NCc1cccs1)c1cc(-c2cccs2)on1	1	-5	4	-13
SMILES	M18AAP inhibitor	ALR H2O2 inh	HIF act	Mot1-301 SUMO
CC(C)Sc1nc2sc3c(c2c2nnc(SCC(=O)NCc4ccco4)n12)CCCC3	-1	4	0	25
Cc1nc(N)sc1N=Nc1ccc(Br)cc1	3	99*	2	38
Cc1ccc2nc3n(c(=O)c2c1)-c1cc(Cl)ccc1C(=O)NC3Cc1ccc(O)cc1 (configuration not stated)	.	-3	.	-10
Cc1c(N=C2SCC(=O)N2/N=C\c2ccc(Br)cc2)c(=O)n(-c2ccccc2)n1C	6	92*	0	3
COc1ccc(/C=C/C(=O)OCC(=O)NCc2ccccc2Cl)cc1OC	.	0	.	0
CCOC(=O)C1CCCN(C(=O)c2ccc3oc(CCc4ccccc4)nc3c2)C1 (configuration not stated)	2	-1	63*	9
O=C(CNC(=O)c1cccc(F)c1)N/N=C/c1cccc([N+](=O)[O-])c1	4	-2	0	-11
CCN(CC)CCCn1c2c(c(SCC(=O)Nc3ccc(F)c(F)c3)nc1=O)CCC2	.	98*	0	1
O=S(=O)(Nc1c(O)ccc2ccccc12)c1cccc2ccccc12	.	87*	0	-23
CC(=O)Nc1cccc(NC(=O)CSc2nc(=O)n(Cc3ccccn3)c3c2CCC3)c1	.	98*	0	10
NC(=O)NC(=O)CC1S/C(=N/N=C/c2ccccc2)NC1=O (configuration not stated)	-3	69	-1	-8
Cn1c(=O)[nH]c(=O)c2c1nc(SCCCO)n2CCCc1ccccc1	-5	.	1	-14
COc1ccccc1NS(=O)(=O)c1cccc(NS(=O)(=O)c2ccc(Cl)c(C(=O)O)c2)c1	.	-3	.	-1
Cc1cc(C(=O)N2CCCC(Nc3ccccc3)C2)c2ccc(F)cc2n1 (configuration not stated)	0	99*	0	-10
COc1ccc(-c2nnc(SCC(=O)Nc3c(Cl)cc(Cl)cc3C(=O)O)o2)cc1	.	1	.	-17
COc1ccc(NC(=O)N2CCCC(c3nc(-c4ccc(OC)cc4)no3)C2)cc1 (configuration not stated)	-6	-16	3	4
COc1cccc(NC(=O)CSCc2cc(=O)n3ccsc3n2)c1	-7	99*	0	-4
CO/C([O-])=N/c1c[n+](-c2ccc(Cl)cc2)no1	0	-66	0	290*
CC(C)CCN1CCN(Cc2coc3ccccc3c2=O)CC1CCO (configuration not stated)	-2	.	-1	1
COC(=O)C1=C(C)Nc2ccc(C)cc2S1	-5	98*	2	4
COc1ccc(S(=O)(=O)N(C)C)cc1NC(=O)CN1C(=O)NC2(CCCC2)C1=O	-7	1	-2	-5
O=C(CCS(=O)(=O)Cc1ccccc1)N1CCN(c2ccc([N+](=O)[O-])cc2)CC1	-2	-3	0	5
Cc1c(Cl)c(-c2n[nH]c(=S)n2-c2ccccc2)nn1C	14	92*	0	-20
CN(C)S(=O)(=O)c1cccc(C(=O)NCc2cccs2)c1	-7	-3	0	8
COc1c(C)cc(Br)cc1C(=O)NC(=S)NCc1ccco1	8	4	0	3
C=CCNC(=O)c1onc(CSc2cccc(OCC)c2)c1C(=O)O	3	94*	1	6
O=C1CSC(c2ccc([N+](=O)[O-])cc2)N1c1ccccc1 (configuration not stated)	-4	98*	-4	-10
CCOC(=O)/C=c1\s/c(=C\c2ccc3cc(OC)ccc3c2)c(=O)n1CC(=O)NCc1ccc2c(c1)OCO2	3	0	0	9
N#CC1(NC(=O)COC(=O)C23CC4CC(CC(O)(C4)C2)C3)CCCCC1	6	-2	0	-4
S=C(NCCN1CCOCC1)Nc1ccc(Cl)cc1Cl	4	95*	1	-3
